Source: PMC7862700, “An all-to-all approach to the identification of sequence-specific readers for epigenetic DNA modifications on cytosine”

Tests used:
Assay in all cases: DAPPL (digital affinity profiling via proximity ligation, sequencing); 10 mM Tris-HCl pH 7.5, 50 mM NaCl, 1 mM DTT, 4% glycerol, room temperature, 30 min; GST-TFs on glutathione beads, 16-mer random dsDNA library, 0.1% formaldehyde crosslink after washing; high values mean tight binding
[1] = molecular target: T1, FLI1 (Homo sapiens, UniProt Q01543 1-452); conditions: protein: recombinant; tags: N-terminal GST; dsDNA, one strand shown
T1 sequence: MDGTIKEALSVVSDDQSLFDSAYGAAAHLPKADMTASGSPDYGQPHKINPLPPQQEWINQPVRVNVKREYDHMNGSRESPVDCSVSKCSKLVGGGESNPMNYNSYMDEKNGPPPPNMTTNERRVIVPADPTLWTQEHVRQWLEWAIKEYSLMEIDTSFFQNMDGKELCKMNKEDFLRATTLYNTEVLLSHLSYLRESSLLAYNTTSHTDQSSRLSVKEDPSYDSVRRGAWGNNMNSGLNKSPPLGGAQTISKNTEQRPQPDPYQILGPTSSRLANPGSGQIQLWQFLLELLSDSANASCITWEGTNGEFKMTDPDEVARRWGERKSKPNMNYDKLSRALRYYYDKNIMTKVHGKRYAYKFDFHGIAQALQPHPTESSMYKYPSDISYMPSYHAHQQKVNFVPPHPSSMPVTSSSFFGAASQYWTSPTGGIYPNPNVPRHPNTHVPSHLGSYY
How it was run: (§1)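 After expression in yeast as GST fusions, human transcription factors were bound to glutathione beads, DNA-barcoded and mixed with a tag-only sample. The pools were incubated with 200 nmole of a 16-mer random double-stranded DNA library in Tris/NaCl/DTT/glycerol buffer (30 min, room temperature), washed and crosslinked with 0.1% formaldehyde. Proximity ligation with BsaI/T4 ligase ran for 1 h at 37 °C, before PCR amplification and sequencing on an Illumina NextSeq500. Binding signal is a hexamer's read frequency for a factor divided by its frequency for the tag-only sample.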

[2] = molecular target: T2, ELK1 (Homo sapiens, UniProt P19419 1-428); conditions: protein: recombinant; tags: N-terminal GST; dsDNA, one strand shown
T2 sequence: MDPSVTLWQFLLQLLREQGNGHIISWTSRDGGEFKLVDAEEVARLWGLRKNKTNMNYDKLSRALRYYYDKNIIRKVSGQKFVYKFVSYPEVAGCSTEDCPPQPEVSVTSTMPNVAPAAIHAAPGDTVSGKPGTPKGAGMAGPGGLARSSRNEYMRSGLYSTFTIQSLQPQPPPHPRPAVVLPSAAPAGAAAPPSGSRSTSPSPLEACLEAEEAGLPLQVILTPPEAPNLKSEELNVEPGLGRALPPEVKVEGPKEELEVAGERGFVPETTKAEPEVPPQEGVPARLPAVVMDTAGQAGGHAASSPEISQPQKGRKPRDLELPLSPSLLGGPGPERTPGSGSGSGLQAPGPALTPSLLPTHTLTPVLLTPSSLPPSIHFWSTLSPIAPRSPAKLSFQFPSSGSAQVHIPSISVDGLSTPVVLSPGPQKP
How it was run: as §1

[3] = molecular target: T3, GABPA (Homo sapiens, UniProt Q06546 1-454); conditions: protein: recombinant; tags: N-terminal GST; dsDNA, one strand shown
T3 sequence: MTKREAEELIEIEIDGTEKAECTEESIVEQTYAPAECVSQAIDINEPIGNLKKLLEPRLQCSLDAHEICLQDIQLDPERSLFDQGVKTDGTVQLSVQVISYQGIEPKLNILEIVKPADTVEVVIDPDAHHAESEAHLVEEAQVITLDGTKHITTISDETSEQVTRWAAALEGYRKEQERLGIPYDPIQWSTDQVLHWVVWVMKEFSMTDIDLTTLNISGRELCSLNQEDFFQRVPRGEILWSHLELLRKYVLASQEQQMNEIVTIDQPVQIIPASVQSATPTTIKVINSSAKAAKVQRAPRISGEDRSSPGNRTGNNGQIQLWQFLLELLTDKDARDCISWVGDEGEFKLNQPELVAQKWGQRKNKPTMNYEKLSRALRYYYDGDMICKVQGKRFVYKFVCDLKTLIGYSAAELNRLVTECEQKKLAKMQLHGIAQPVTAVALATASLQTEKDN
How it was run: as §1

[4] = molecular target: T4, ERG (Homo sapiens, UniProt P11308 1-479); conditions: protein: recombinant; tags: N-terminal GST; dsDNA, one strand shown
T4 sequence: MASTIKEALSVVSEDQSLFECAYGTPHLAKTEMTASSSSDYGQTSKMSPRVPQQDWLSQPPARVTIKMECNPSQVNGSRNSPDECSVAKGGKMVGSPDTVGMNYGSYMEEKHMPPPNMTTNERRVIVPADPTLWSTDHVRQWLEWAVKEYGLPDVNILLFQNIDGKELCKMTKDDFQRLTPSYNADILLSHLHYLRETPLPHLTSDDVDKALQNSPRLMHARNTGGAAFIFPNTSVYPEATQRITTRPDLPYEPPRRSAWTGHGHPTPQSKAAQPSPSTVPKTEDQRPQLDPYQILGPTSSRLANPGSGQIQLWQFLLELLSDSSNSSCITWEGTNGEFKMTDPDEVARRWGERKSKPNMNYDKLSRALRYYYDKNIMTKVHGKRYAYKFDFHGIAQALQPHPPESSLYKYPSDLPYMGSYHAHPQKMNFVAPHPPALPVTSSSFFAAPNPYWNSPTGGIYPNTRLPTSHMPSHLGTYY
How it was run: as §1

[5] = molecular target: ELF1 (Homo sapiens, UniProt P32519 1-619); conditions: protein: recombinant; tags: N-terminal GST; dsDNA, one strand shown
How it was run: as §1

[6] = molecular target: T5, EHF (Homo sapiens, UniProt Q9NZC4 1-300); conditions: protein: recombinant; tags: N-terminal GST; dsDNA, one strand shown
T5 sequence: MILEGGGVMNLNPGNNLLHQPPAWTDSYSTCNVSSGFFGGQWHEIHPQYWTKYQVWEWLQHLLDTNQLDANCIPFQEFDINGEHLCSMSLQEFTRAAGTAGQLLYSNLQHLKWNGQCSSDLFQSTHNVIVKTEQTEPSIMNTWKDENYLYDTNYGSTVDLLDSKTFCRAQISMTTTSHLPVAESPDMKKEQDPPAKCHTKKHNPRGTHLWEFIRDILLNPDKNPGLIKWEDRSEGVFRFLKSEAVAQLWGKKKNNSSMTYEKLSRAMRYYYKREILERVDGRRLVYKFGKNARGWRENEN
How it was run: as §1

[7] = molecular target: SPI1 (Homo sapiens, UniProt P17947 1-270); conditions: protein: recombinant; tags: N-terminal GST; dsDNA, one strand shown
How it was run: as §1

[8] = molecular target: SPIB (Homo sapiens, UniProt Q01892 1-262); conditions: protein: recombinant; tags: N-terminal GST; dsDNA, one strand shown
How it was run: as §1

[9] = molecular target: T6, ELK3 (Homo sapiens, UniProt P41970 1-407); conditions: protein: recombinant; tags: N-terminal GST; dsDNA, one strand shown
T6 sequence: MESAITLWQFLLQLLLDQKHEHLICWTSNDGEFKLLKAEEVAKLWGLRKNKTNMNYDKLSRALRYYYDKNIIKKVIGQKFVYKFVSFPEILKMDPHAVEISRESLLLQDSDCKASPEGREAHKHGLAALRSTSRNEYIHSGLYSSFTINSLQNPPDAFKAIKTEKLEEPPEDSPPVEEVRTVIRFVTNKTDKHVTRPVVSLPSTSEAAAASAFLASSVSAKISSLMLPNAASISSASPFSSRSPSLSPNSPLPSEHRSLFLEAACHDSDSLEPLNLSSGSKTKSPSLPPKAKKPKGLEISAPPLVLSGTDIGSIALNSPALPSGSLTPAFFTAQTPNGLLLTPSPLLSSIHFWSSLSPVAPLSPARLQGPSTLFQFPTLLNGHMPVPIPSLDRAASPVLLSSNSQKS
How it was run: as §1

[10] = molecular target: T7, FEV (Homo sapiens, UniProt Q99581 1-238); conditions: protein: recombinant; tags: N-terminal GST; dsDNA, one strand shown
T7 sequence: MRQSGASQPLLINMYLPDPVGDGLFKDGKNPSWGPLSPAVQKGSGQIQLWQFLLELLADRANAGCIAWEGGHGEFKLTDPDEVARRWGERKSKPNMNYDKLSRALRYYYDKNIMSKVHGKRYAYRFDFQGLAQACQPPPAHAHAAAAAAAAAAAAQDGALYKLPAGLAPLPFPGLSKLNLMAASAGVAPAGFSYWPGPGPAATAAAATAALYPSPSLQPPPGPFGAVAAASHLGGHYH
How it was run: as §1

[11] = molecular target: ETV5 (Homo sapiens, UniProt P41161 1-510); conditions: protein: recombinant; tags: N-terminal GST; dsDNA, one strand shown
How it was run: as §1

[12] = molecular target: HSF1 (Homo sapiens, UniProt Q00613 1-529); conditions: protein: recombinant; tags: N-terminal GST; chain copies: 3; dsDNA, one strand shown
How it was run: as §1

[13] = molecular target: T8, SPIC (Homo sapiens, UniProt Q8N5J4 1-248); conditions: protein: recombinant; tags: N-terminal GST; dsDNA, one strand shown
T8 sequence: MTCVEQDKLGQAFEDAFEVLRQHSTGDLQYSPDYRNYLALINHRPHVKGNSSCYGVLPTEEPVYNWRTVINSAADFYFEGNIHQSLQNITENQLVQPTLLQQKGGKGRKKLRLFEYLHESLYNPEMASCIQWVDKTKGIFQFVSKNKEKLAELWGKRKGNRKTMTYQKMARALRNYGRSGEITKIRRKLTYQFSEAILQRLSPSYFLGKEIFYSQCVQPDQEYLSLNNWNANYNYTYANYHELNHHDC
How it was run: as §1

[14] = molecular target: ELF4 (Homo sapiens, UniProt Q99607 1-663); conditions: protein: recombinant; tags: N-terminal GST; dsDNA, one strand shown
How it was run: as §1

[15] = molecular target: T9, ELK4 (Homo sapiens, UniProt P28324-2 1-405); conditions: protein: recombinant; tags: N-terminal GST; dsDNA, one strand shown
T9 sequence: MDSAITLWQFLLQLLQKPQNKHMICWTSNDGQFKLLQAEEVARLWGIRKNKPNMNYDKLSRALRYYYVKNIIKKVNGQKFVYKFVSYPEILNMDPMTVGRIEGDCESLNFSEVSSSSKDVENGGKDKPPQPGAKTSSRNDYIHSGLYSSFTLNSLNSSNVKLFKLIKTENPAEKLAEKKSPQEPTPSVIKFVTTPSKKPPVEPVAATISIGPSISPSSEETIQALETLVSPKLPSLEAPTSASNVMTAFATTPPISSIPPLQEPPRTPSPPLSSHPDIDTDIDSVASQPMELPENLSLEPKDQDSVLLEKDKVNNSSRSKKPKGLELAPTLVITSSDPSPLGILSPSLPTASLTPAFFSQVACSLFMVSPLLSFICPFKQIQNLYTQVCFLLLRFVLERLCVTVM
How it was run: as §1

[16] = molecular target: T10, ETV2 (Homo sapiens, UniProt O00321 1-342); conditions: protein: recombinant; tags: N-terminal GST; dsDNA, one strand shown
T10 sequence: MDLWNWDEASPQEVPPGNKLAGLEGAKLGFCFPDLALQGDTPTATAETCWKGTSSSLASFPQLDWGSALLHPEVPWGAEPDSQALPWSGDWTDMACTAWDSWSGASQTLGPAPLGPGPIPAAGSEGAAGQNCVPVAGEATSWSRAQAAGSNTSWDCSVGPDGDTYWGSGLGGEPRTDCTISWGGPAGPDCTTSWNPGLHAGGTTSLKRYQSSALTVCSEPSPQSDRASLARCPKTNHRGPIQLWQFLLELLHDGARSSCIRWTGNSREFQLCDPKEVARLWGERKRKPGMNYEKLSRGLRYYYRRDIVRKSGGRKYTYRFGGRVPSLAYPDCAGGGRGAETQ
How it was run: as §1

[17] = molecular target: T11, ELF3 (Homo sapiens, UniProt P78545 1-371); conditions: protein: recombinant; tags: N-terminal GST; dsDNA, one strand shown
T11 sequence: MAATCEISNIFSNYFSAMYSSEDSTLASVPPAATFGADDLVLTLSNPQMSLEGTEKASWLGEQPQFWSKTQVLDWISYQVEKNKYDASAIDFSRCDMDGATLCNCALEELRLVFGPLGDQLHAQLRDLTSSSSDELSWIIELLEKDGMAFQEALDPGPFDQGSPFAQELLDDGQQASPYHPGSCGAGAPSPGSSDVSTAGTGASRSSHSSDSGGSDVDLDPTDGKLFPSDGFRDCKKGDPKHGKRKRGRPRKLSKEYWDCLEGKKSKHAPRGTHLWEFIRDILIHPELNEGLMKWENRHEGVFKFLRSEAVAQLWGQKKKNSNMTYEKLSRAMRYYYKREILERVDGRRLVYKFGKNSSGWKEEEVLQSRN
How it was run: as §1

[18] = molecular target: CRX (Homo sapiens, UniProt O43186 1-299); conditions: protein: recombinant; tags: N-terminal GST; dsDNA, one strand shown
How it was run: as §1

[19] = molecular target: ETV1 (Homo sapiens, UniProt P50549 1-477); conditions: protein: recombinant; tags: N-terminal GST; dsDNA, one strand shown
How it was run: as §1

Sequence of CRX (O43186 whole entry): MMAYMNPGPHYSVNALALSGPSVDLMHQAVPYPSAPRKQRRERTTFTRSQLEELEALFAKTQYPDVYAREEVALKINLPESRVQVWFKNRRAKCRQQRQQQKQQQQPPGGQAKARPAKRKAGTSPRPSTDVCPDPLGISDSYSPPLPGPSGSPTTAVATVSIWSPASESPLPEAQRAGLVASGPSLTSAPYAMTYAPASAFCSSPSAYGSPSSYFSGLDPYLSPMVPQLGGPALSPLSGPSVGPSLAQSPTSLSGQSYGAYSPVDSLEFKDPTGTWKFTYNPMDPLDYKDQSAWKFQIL
Sequence of ETV1 (P50549 whole entry): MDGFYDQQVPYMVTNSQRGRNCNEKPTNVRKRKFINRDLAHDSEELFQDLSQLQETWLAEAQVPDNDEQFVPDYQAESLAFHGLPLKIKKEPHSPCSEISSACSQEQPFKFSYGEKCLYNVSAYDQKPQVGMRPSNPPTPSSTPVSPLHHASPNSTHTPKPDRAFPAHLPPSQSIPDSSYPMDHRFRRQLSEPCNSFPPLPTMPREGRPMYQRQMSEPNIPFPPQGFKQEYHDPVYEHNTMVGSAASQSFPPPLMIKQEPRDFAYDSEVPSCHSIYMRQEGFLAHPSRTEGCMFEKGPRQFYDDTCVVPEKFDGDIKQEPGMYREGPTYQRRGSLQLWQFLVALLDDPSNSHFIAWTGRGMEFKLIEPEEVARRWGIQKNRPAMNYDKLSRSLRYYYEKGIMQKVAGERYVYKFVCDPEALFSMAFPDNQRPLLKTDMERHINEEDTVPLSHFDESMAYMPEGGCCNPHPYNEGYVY
Sequence of ELF1 (P32519 whole entry): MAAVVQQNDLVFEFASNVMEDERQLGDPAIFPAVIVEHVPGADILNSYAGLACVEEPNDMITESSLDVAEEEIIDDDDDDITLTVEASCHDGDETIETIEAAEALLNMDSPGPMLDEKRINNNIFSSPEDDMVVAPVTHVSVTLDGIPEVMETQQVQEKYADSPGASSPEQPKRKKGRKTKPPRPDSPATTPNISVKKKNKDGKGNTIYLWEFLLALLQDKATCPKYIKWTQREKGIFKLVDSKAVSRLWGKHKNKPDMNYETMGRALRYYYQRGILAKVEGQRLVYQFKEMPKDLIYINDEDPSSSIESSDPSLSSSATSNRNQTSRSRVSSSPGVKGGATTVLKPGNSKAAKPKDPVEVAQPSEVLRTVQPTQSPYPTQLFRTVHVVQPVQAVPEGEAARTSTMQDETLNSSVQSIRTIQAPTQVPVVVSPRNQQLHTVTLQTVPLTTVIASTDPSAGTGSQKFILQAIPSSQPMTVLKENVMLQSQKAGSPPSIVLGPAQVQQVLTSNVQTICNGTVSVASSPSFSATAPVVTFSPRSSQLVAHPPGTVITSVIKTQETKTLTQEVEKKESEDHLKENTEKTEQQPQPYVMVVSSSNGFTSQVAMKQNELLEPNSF
Sequence of HSF1 (Q00613 whole entry): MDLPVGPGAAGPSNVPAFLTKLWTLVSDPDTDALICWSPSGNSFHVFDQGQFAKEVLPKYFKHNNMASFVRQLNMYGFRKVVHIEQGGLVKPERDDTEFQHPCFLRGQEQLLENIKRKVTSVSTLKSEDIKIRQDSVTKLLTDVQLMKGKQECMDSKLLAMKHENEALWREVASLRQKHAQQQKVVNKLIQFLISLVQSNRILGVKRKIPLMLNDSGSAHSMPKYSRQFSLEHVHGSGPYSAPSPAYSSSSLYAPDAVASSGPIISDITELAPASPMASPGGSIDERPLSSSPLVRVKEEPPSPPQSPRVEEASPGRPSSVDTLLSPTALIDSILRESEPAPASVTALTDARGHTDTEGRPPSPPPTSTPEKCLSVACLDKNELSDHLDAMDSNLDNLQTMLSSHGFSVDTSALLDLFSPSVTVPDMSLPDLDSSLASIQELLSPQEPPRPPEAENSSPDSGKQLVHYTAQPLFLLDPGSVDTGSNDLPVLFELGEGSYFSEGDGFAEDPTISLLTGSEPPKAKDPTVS
Sequence of ELF4 (Q99607 whole entry): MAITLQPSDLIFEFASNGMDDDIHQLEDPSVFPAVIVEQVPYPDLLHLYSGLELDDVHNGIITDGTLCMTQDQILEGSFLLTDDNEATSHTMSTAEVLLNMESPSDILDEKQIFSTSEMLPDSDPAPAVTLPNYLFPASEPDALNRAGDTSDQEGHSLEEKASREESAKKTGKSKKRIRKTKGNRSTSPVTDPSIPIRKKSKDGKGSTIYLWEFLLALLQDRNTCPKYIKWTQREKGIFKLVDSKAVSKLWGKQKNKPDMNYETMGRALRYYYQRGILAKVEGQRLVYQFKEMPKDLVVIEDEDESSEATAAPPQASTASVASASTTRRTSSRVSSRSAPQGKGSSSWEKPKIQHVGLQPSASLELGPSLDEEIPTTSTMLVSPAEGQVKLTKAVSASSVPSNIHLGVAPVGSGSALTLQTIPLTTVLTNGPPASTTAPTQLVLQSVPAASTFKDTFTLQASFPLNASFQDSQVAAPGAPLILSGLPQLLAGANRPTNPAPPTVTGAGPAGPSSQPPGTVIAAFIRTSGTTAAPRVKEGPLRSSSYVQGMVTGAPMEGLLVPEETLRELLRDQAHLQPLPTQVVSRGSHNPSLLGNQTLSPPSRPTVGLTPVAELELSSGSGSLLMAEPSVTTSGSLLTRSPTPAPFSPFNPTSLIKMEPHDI
Sequence of SPIB (Q01892 whole entry): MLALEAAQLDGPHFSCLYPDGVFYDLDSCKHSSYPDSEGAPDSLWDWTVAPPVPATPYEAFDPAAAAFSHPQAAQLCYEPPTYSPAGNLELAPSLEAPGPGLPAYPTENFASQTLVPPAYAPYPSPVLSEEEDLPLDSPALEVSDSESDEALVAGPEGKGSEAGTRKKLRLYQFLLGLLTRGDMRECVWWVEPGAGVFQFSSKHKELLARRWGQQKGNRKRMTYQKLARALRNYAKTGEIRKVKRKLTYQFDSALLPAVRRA
Sequence of ETV5 (P41161 whole entry): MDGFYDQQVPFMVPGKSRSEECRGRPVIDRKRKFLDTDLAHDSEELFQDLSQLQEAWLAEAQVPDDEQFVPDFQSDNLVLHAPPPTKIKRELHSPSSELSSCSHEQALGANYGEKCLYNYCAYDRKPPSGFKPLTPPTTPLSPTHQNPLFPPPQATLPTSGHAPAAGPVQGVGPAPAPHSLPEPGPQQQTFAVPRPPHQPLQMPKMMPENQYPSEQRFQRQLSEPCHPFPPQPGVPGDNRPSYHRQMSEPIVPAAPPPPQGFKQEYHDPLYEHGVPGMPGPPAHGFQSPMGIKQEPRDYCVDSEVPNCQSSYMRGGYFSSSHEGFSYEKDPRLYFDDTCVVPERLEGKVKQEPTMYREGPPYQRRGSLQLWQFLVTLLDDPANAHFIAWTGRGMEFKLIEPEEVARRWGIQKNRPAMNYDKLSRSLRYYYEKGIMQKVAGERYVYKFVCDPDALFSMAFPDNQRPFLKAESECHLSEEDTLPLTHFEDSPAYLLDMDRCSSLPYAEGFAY

## ATAATA
[1]
  binding signal: 1.13 fold enrichment (6-mer frequency, TF over GST control)
[2]
  binding signal: 1.07 fold enrichment (6-mer frequency, TF over GST control)
[3]
  binding signal: 1.18 fold enrichment (6-mer frequency, TF over GST control)
[4]
  binding signal: 1.17 fold enrichment (6-mer frequency, TF over GST control)
[5]
  binding signal: 1.23 fold enrichment (6-mer frequency, TF over GST control)
[6]
  binding signal: 1.24 fold enrichment (6-mer frequency, TF over GST control)
[7]
  binding signal: 1.18 fold enrichment (6-mer frequency, TF over GST control)
[8]
  binding signal: 1.18 fold enrichment (6-mer frequency, TF over GST control)
[9]
  binding signal: 1.11 fold enrichment (6-mer frequency, TF over GST control)
[10]
  binding signal: 1.17 fold enrichment (6-mer frequency, TF over GST control)
[11]
  binding signal: 1.18 fold enrichment (6-mer frequency, TF over GST control)
[12]
  binding signal: 1.67 fold enrichment (6-mer frequency, TF over GST control)
[13]
  binding signal: 1.21 fold enrichment (6-mer frequency, TF over GST control)
[14]
  binding signal: 1.14 fold enrichment (6-mer frequency, TF over GST control)
[15]
  binding signal: 1.14 fold enrichment (6-mer frequency, TF over GST control)
[16]
  binding signal: 1.1 fold enrichment (6-mer frequency, TF over GST control)
[17]
  binding signal: 1.15 fold enrichment (6-mer frequency, TF over GST control)
[18]
  binding signal: 2.14 fold enrichment (6-mer frequency, TF over GST control)
[19]
  binding signal: 1.17 fold enrichment (6-mer frequency, TF over GST control)
